From PubChem BioAssay
TDP1 cell noCPT = qHTS for Inhibitors of human tyrosyl-DNA phosphodiesterase 1 (TDP1): qHTS in cells in absence of CPT; AID 686978, 2013; DT40 Tdp1-/- hTDP1 cells, no CPT, ATP luminescence, 48 h; Potency, µM (series often up to 46.2 µM), hits mostly inhibitors; actives 15% (n = 420,000); further: nearly all actives have a fitted effect of over 55% in size
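A cellular qHTS used chicken DT40 cells lacking endogenous Tdp1 but carrying stably transfected human TDP1. Compounds were applied without camptothecin, and cell growth kinetics were judged by ATP-dependent luminescence after ≥48 hr.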
TGFb inhibitor = qHTS for Inhibitors of TGF-b; HepG2 CAGA-GFP TGF-b/SMAD3 reporter, GFP fluorescence, 18 h; TGF-beta stimulated, 500 pg/mL final; Potency, µM (highest dose often 46.1 µM), hits mostly inhibitors; actives 1.2% (n = 410,000); further: nearly all actives have a fitted effect of over 65% in size
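First, reporter cells (HEPG2 CAGA-GFP) rested 2 h at 37 degrees C. Next, compounds were pinned in and TGF-beta added to 500 pg/mL final. After 18 h, GFP was imaged per cell and summed per well.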
TDP1 block = qHTS Assay for Inhibitors of Tyrosyl-DNA Phosphodiesterase (TDP1); Tyrosyl-DNA phosphodiesterase 1 (Homo sapiens), Q9NUW8; recombinant TDP1, AlphaScreen DNA substrate cleavage; Potency, µM (titrated, usually from 130 µM), usual class: inhibitors; actives 0.28% (n = 350,000); further: nearly all actives have a fitted effect of over 40% in size
Target sequence (Q9NUW8 whole entry, looked up): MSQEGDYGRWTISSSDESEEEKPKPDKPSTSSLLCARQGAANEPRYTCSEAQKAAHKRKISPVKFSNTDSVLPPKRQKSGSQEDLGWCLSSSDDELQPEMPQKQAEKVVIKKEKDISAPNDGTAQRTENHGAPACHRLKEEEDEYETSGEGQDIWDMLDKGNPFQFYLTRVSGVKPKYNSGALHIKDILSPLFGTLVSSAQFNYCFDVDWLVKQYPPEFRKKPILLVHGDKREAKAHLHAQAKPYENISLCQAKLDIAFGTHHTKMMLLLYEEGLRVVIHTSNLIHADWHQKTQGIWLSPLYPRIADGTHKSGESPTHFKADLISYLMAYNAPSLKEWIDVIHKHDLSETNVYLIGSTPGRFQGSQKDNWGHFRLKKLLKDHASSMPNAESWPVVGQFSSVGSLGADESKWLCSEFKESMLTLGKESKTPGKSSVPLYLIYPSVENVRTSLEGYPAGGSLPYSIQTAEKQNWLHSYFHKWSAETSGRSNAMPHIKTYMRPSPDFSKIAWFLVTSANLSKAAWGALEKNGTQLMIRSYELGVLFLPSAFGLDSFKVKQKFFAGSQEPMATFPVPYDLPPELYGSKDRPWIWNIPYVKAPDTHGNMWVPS
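E. coli-derived human Tdp1, 1 nM final. Cpd preinc 15 min RT; substrate 15 nM final, 5 min RT; AS bead mix 10 ug/ml final, 10 min RT. Signal loss = tyrosine-FITC cleavage. No-enzyme wells = max signal.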
HepG2 tox = qHTS for Inhibitors of TGF-b: Cytotox Counterscreen | HepG2 CAGA-GFP viability, ATP luminescence, 18 h | Potency, µM (doses to about 46.1 µM), actives largely listed as cytotoxic | actives 0.76% (n = 410,000) | AID 588856, 2011
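HepG2 CAGA-GFP cells (1000/well, DMEM with 1% FBS) received compound, then TGF-beta at 500 pg/mL final, and were incubated 18 hours at 37 degrees C. Viability was read by CellTiter-Glo luminescence. Media-only wells were set as complete cell-killing and DMSO as no toxicity.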
DT40 TDP1 CPT = qHTS for Inhibitors of human tyrosyl-DNA phosphodiesterase 1 (TDP1): qHTS in cells in presence of CPT; chicken DT40 Tdp1-/-;hTDP1 cells + 20 nM CPT, ATP luminescence, 48 h; Potency, µM (series often up to 46.2 µM), actives largely listed as inhibitors; actives 12% (n = 420,000); further: nearly all actives have a fitted effect of over 55% in size
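Chicken DT40 Tdp1-/- cells complemented with human TDP1, 400 cells/well, exposed to compounds plus 20 nM camptothecin for at least 48 h at 37 C; viability read as ATP content by CellTiter-Glo luminescence.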
IL1B secr inh = qHTS for Inhibitors of Inflammasome Signaling: IL-1-beta AlphaLISA Primary Screen; THP-1 LPS/ATP IL-1B secretion, AlphaLISA, 16 h; stronger effect = lower value; activity change, % at 57.5 µM; actives 4.7% (n = 360,000); AID 743279, 2014; in the data active means activity change below about -50%; inconclusive means mostly about -30% to -49%
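THP-1 cells pretreated 1 hr with compounds (up to 57.5 uM final), then stimulated with LPS (250 ng/mL final) plus ATP (1.25 mM final); secreted IL-1B measured by AlphaLISA after 16 hr, decreased signal indicating inhibition.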
Large screens that a line does not name were inactive; ! = a repeat was not active. Shown are actives, neighbours in structure and some others; about 19% of the full set was active somewhere. Unless noted, the call rests on the fitted dose curve; in most records, active means well fitted curve in the direction sought with a large enough effect; inconclusive means small, poorly fitted or top-dose-only effect, or another doubt; inactive means no such curve, though single readings can be large; an effect the other way counts as inactive or inconclusive.

COc1cccc(NC(=O)CN(C)C(=O)c2ccc(OCc3ccccc3)c(OC)c2)c1	none
CCN(CC)C(=O)CSC1=C(C#N)C(c2ccco2)C(C(=O)OCCOC)=C(C)N1 (stereo not given)	TDP1 cell noCPT inconclusive, TGFb inhibitor inconclusive, DT40 TDP1 CPT 21µM!
Cc1ccc(Cl)cc1N1CCN(C(=O)c2cn(C3CCCCC3)c(=O)c3c2c2ccccc2n3C)CC1	TDP1 cell noCPT 18µM, TGFb inhibitor inconclusive, DT40 TDP1 CPT 23µM (no result: IL1B secr inh)
COCCn1c(=O)cnc2cnc(OCc3ccccc3)nc21	TDP1 cell noCPT inconclusive (no result: TGFb inhibitor, TDP1 block, HepG2 tox, IL1B secr inh)
CCN(CC)C(=O)[C@H]1CC(CC(=O)NC/C=C(\C)CCC=C(C)C)C(=O)N2CCc3c([nH]c4ccccc34)[C@]12C (stereo not given in full)	TDP1 cell noCPT inconclusive, TGFb inhibitor 16µM, DT40 TDP1 CPT 23µM, IL1B secr inh inconclusive
COc1ccccc1Nc1nn2c(=O)c3ccc(C(=O)NCCc4ccccc4)cc3nc2s1	TDP1 cell noCPT 2.9µM, TGFb inhibitor 2.2µM, HepG2 tox 3.2µM, DT40 TDP1 CPT 2.3µM (no result: IL1B secr inh)
COc1nc(N(C)C)nc(N(C#N)CCOC(C)=O)n1	DT40 TDP1 CPT inconclusive, IL1B secr inh inconclusive
CCN(C(=O)CSc1nccn1C)c1cccc2ccccc12	TDP1 cell noCPT 10.3µM, DT40 TDP1 CPT 20.6µM
O=S(=O)(c1cccc(Cl)c1)N1CN(CC2CCCO2)c2nc3ccccc3nc21 (stereo not given)	TDP1 cell noCPT inconclusive, TGFb inhibitor inconclusive, DT40 TDP1 CPT inconclusive, IL1B secr inh inconclusive
CCOC(=O)C1CCN(Cc2ccc(F)c(Br)c2)CC1	none
O=C(N/N=C/c1cccs1)c1ccccn1	none
COc1ccc(OC)c(-c2ccnc(-n3ncc(C(=O)N4CCN(CCO)CC4)c3C3CC3)n2)c1	none (no result: TGFb inhibitor, TDP1 block, HepG2 tox, IL1B secr inh)
COc1cc(N(C(=O)Cc2cccs2)C(C(=O)NC2CCCCC2)c2cccc(OC)c2OC)ccc1-n1cnnn1 (stereo not given)	TDP1 cell noCPT 26µM, DT40 TDP1 CPT 12µM
COc1cccc(CN2CCC(C)(Oc3cccc(Cl)c3)C2)c1OC (stereo not given)	TDP1 cell noCPT 16µM, DT40 TDP1 CPT inconclusive (no result: TDP1 block)
CCCn1c(=O)c2sccc2n2c(CCCC(=O)N3CCN(c4ccccc4)CC3)nnc12	TDP1 cell noCPT 16µM, TGFb inhibitor inconclusive, DT40 TDP1 CPT inconclusive (no result: IL1B secr inh)
COc1cc(/C=C2\SC(=O)N(Cc3ccc(F)cc3)C2=O)cc([N+](=O)[O-])c1O	TDP1 cell noCPT inconclusive, TGFb inhibitor inconclusive, DT40 TDP1 CPT inconclusive
COc1ccccc1C(=O)NC1(C(F)(F)F)C(=O)Nc2c1c(=O)[nH]c(=O)n2CCc1ccccc1 (stereo not given)	none (no result: IL1B secr inh)
C(=NN=C1c2ccccc2-c2ccccc21)c1c[nH]c2ccccc12	TDP1 cell noCPT inconclusive, TGFb inhibitor inconclusive, DT40 TDP1 CPT inconclusive, IL1B secr inh -102.7 (no result: TDP1 block)
COC(=O)CC1Oc2ccccc2N(Cc2ccc(C)cc2)C1=O (stereo not given)	TDP1 cell noCPT 25.9µM, DT40 TDP1 CPT 16.4µM
COCCCC/C(=N\OCCN)c1ccc(C(F)(F)F)cc1	TDP1 cell noCPT 20.6µM, DT40 TDP1 CPT 13µM!, IL1B secr inh -50.6!
CCN(c1cccc(C)c1)S(=O)(=O)c1nnc(NC(=O)c2ccccc2Cl)s1	TDP1 cell noCPT inconclusive, DT40 TDP1 CPT inconclusive (no result: IL1B secr inh)
CNCCCOc1ccc(Cl)cc1C(C)(C)C	TDP1 cell noCPT 16.4µM, TGFb inhibitor inconclusive, DT40 TDP1 CPT inconclusive, IL1B secr inh -71.9
COc1ccc(Cn2ccc3nc(C)c(C(=O)Nc4ccc(OC)cc4OC)cc3c2=O)cc1	TDP1 cell noCPT inconclusive (no result: IL1B secr inh)
O=C1NC[C@H](Cc2ccc(O)cc2)N(C[C@@H]2CCCN2C[C@H](Cc2ccccc2)N2C[C@H](Cc3ccc(O)cc3)N(CC3CCCCC3)C(=O)C2=O)C1=O	TDP1 cell noCPT inconclusive, DT40 TDP1 CPT inconclusive (no result: TGFb inhibitor, TDP1 block, HepG2 tox)
O=C(CSCC(=O)N1CCCCC1)Nc1nc(-c2ccccc2)c(-c2ccccc2)s1	TDP1 cell noCPT 16µM, TGFb inhibitor inconclusive, DT40 TDP1 CPT 18µM
CCC1CCCCN1C(=O)Cn1c(=O)n(CC2CCC(C(=O)NC)CC2)c(=O)c2sccc21 (stereo not given)	none (no result: IL1B secr inh)
CCn1c(-c2ccccc2F)nc2cc(NC(C)=O)cc(C(=O)N3CCCC3c3nccs3)c21 (stereo not given)	none (no result: TGFb inhibitor, TDP1 block, HepG2 tox, IL1B secr inh)
CCN(C[C@H]1N[C@@](Cc2ccccc2)(C(=O)OC)[C@H]2C(=O)N(Cc3ccccc3)C(=O)[C@@H]12)C(=O)COc1ccccc1	TDP1 cell noCPT 18µM, TGFb inhibitor inconclusive, DT40 TDP1 CPT 21µM
COc1ccccc1N1CCN(C(=O)c2ccc([N+](=O)[O-])s2)CC1	TDP1 cell noCPT inconclusive, DT40 TDP1 CPT inconclusive
Nc1cccc[n+]1C(c1ccnc2ccccc12)[n+]1ccccc1N	TDP1 cell noCPT 1µM, TGFb inhibitor inconclusive, DT40 TDP1 CPT 1.12µM (no result: TDP1 block, IL1B secr inh)
Cc1ccc2c(c1)CCCN2C(=O)c1cccs1	TGFb inhibitor inconclusive
COC(=O)c1c(C)oc2ccc(N(C(=O)c3ccncc3)S(=O)(=O)c3cc(C)c(C)cc3C)cc12	TDP1 cell noCPT 5.2µM, TGFb inhibitor inconclusive, DT40 TDP1 CPT 10µM (no result: TDP1 block, IL1B secr inh)
Cc1ccc2c(c1)N(S(=O)(=O)c1cc(-c3onc(C)c3C)ccc1C)CCO2	TDP1 cell noCPT 9.2µM, TGFb inhibitor inconclusive, DT40 TDP1 CPT 23µM, IL1B secr inh inconclusive
COc1ccc(-c2cc(-c3ccc(OC)c(OC)c3)n[nH]2)c(O)c1	TDP1 cell noCPT 21µM, DT40 TDP1 CPT 26µM
COc1ccc(NC(=O)c2c(NCc3ccc(C)o3)sc3c2CCCCC3)c(OC)c1	TDP1 cell noCPT 18µM, TGFb inhibitor inconclusive, DT40 TDP1 CPT 9.2µM (no result: IL1B secr inh)
N#Cc1nc(-c2ccccc2F)oc1N1CCCCC1	none (no result: TDP1 block)
C=CCN(C(=O)c1ccccc1)c1ccc(OC)cc1	TDP1 cell noCPT 22µM, DT40 TDP1 CPT 13µM
COc1ccc(-c2nnc3n2N=C(c2ccc(OC)c(OC)c2)CS3)cc1	none (no result: TDP1 cell noCPT, TGFb inhibitor, HepG2 tox, DT40 TDP1 CPT, IL1B secr inh)
COc1ccc2c(c1)c1c(c(=O)n(-c3ccc(F)c(Cl)c3)c(=O)n1CC(=O)N1CCCC1)n2C	none (no result: IL1B secr inh)
COc1ccc(C(=O)O)cc1S(=O)(=O)NCCN(C)C	none
COc1ccc(N(Cc2ccccc2)S(=O)(=O)c2cccc(C(=O)Nc3ncccc3C)c2)cc1	TDP1 cell noCPT inconclusive, DT40 TDP1 CPT inconclusive
O=c1c(Cc2ccccc2)c(O)c2cccc3c4c(n1c23)CCCC4	TGFb inhibitor 14.1µM
COc1cc(C(=O)NC2CCCc3ccccc32)cc(OC)c1OC (stereo not given)	none
